Shown are actives, neighbours in structure and some others; about 12% of the full set was active somewhere.
BAZ2B block: qHTS Assay for Inhibitors of BAZ2B | AlphaScreen BAZ2B-H3K14Ac peptide displacement | Potency, µM (highest dose often 114 µM), without a hit: at the top dose activity change, negative = inhibition, most hits filed as inhibitors | hit rate 4.4% among 360,000 | AID 504333, 2011; note: % is set by controls: 0 for no effect and ±100 for the full control effect; nearly all actives have a fitted effect of over 60% in size
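Inhibition is scored as reduced AlphaScreen emission. The BAZ2B/b-H3(5-23)K14Ac complex (50 nM each) in PBS pH 7.4, 0.01% Tween-20 meets compound (up to 110 uM) for 30 min at RT before bead addition.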
HP1b chromo inh: HTS for Inhibitors of HP1-beta Chromodomain Interactions with Methylated Histone Tails; Chromobox protein homolog 1 (Homo sapiens), P83916; AlphaScreen HP1-beta / biotin-H3K9me3 peptide binding; Potency, µM (doses to about 114 µM), without a hit: at the top dose activity change, negative = inhibition, most hits filed as inhibitors; hit rate 0.56% among 390,000; note: nearly all actives have a fitted effect of over 70% in size
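AlphaScreen: HP1-beta (50 nM) preformed 30 min with biotin-H3(1-18)K9me3 peptide (50 nM) in PBS pH 7.4, 0.01% Tween-20. Compound added for 30 min at RT, then streptavidin donor/nickel chelate acceptor beads (10 ug/mL) for 30 min.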
Sfp PPTase inh: qHTS Assay for Inhibitors of Bacillus subtilis Sfp phosphopantetheinyl transferase (PPTase); 4'-phosphopantetheinyl transferase ffp (Bacillus subtilis), Q9F4F7; Biochemical Sfp PPTase activity, qHTS; Potency, µM, for the others: largest response in the series, negative = inhibition, hits mostly inhibitors; hit rate 3.5% among 310,000; AID 1490, 2009;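 note: the enzyme is Sfp with the accession as filed and its product quenches rhodamine fluorescence; 0% = enzyme reaction without inhibitor and -100% = no enzyme wells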
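Fluorescence-quenching assay with 15 nM Sfp, 5 uM rhodamine-CoA and 12.5 uM BHQ-2-labelled ybbR peptide in pH 7.6 Hepes/MgCl2 buffer. Enzyme was pre-incubated with compound for 15 min at room temperature. Rate was taken from the 30-min fluorescence change (525/598 nm).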
L3MBTL1 block: qHTS Assay for the Inhibitors of L3MBTL1. Lethal(3)malignant brain tumor-like protein 1 (Homo sapiens), Q9Y468. AlphaScreen L3MBTL1–H3K9me1 peptide binding. Potency, µM (highest dose often 57.1 µM), without a hit: at the highest dose activity, negative = inhibition, most hits filed as inhibitors. hit rate 0.66% among 230,000. AID 485360, 2010; note: % is set by controls: 0 for no effect and ±100 for the full control effect; nearly all actives have a fitted effect of over 60% in size
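AlphaScreen assay: L3MBTL1 (50 nM final) was preincubated 30 min at room temperature with biotinylated H3(1-15)K9me1 peptide (75 nM final), then 30 min with library compounds; streptavidin donor and nickel chelate acceptor beads (10 ug/mL final) added, 30 min dark.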
JMJD2A Tudor: qHTS Assay for Inhibitors of JMJD2A-Tudor Domain. AlphaScreen JMJD2A-Tudor / H3K4me3 peptide binding. Potency, µM (doses to about 114 µM), for the others: top-dose activity change, negative = inhibition, hits mostly inhibitors. Lysine-specific demethylase 4A (Homo sapiens), O75164. hit rate 4.4% among 390,000. AID 504339, 2011; note: % is set by controls: 0 for no effect and ±100 for the full control effect; nearly all actives have a fitted effect of over 50% in size
G9a inh: qHTS Assay for Inhibitors of Histone Lysine Methyltransferase G9a; Potency, µM (doses to about 102 µM), for inactives: at the top dose activity, negative = inhibition, hits mostly inhibitors; AID 504332, 2011; hit rate 8.8% among 350,000; G9a H3K9 monomethylation, AlphaScreen, 2 h; Histone-lysine N-methyltransferase EHMT2 (Homo sapiens), Q96KQ7; note: % is set by controls: 0 for no effect and ±100 for the full control effect; nearly all actives have a fitted effect of over 75% in size
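Signal arises when biotinylated H3K9 peptide, once monomethylated, bridges streptavidin donor and antibody-captured acceptor beads. Enzyme at 20 nM was preincubated 15 min with test compounds; peptide 500 nM and SAM 20 uM then reacted for 2 h.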
An asterisk follows results filed as active; ? = inconclusive; / = no result shown; [ ] = dose if it differs, or a comment. Calls come from the whole dose curve; as a rule, active = well fitted curve in the direction sought with a large enough effect; inconclusive = small, poorly fitted or top-dose-only effect, or another doubt; inactive = no such curve, though single readings can be large; an effect the other way counts as inactive or inconclusive. Potency is the fitted concentration of half-maximal effect.

SMILES	BAZ2B block	HP1b chromo inh	Sfp PPTase inh	L3MBTL1 block	JMJD2A Tudor	G9a inh
COc1ccc(N2CCN(C(=O)c3ccccc3F)CC2)c([N+](=O)[O-])c1	?	?	-1%	/	-30%[11.4 µM]	50µM*
CCc1ccc(CNC(=O)c2c(C)oc3ncn(CC(C)C)c(=O)c23)cc1	7%[57.1 µM]	37%	/	/	3%	-7%[59 µM]
COc1ccc(CCNC(=O)CN(C)S(=O)(=O)c2cccs2)cc1	5%	8%	/	1%	-7%	13%[12.7 µM]
CCOc1ccccc1NC(=S)Nn1cnnc1	?	?	7.1µM*	/	50µM*	1.8µM*
C[C@@H]1NC(=O)[C@H](CCC(=O)O)NC(=O)c2cc([N+](=O)[O-])cc(F)c2NCCC[C@@H](C(N)=O)NC1=O	-6%	14%	7%	3%	-28%	79µM*
OC(COc1ccc(F)cc1)CN1CCN(CC(O)COc2ccc(F)cc2)CC1 (stereo not drawn)	1%	66%	0%	/	-11%	14%
Cc1ccc2c(c1)C1C=CCC1C(C(=O)NCCCN1CCOCC1)N2 (stereo not drawn)	/	8%	/	/	?	/
CC(C)Oc1ccc(C(=O)Nc2ncn[nH]2)cc1	50µM*	60%	9%	-5%	?	-71%
CCOCc1nnc(NC(=O)COC)s1	12%	-12%	50µM*	36%	-5%	?
CCOc1ccc(N=C2C(=O)Nc3ccc(C)c(Br)c32)cc1	35µM*	?	-3%	/	?	?
CCNC(=O)CSc1nc2ccccc2c(=O)n1OC	0%	19%	-2%	1%	8%	79µM*
COC(=O)[C@H]1Cc2c([nH]c3ccccc23)CN1C(=O)COc1ccc2c(C)cc(=O)oc2c1	/	/	-3%	/	/	/
C[C@H](N)C(=O)N[C@@H](Cc1ccc(F)cc1)C(=O)N[C@@H](CCCN=C(N)N)C(=O)N[C@@H](CC1CCCCC1)C(=O)N[C@@H](CCCCN=C(N)N)C(=O)N[C@@H](Cc1ccc(O)cc1)C(N)=O	/	/	-2%	/	/	/
COc1ccccc1C(CCN(Cc1ccccc1)C(C)=O)c1ccco1 (stereo not drawn)	?	25%	56µM*	/	-22%	21%[12.7 µM]
CCOC(=O)C1=C(C)N(CC(C)C)C(=O)/C1=C\c1cccs1	11µM*	?	-16%	-19%	?	/
CC(C)N(Cc1ccccc1)C(=O)COC(=O)c1cc(S(=O)(=O)N(C)C)ccc1N1CCCC1	/	-9%	/	-7%	-27%	/
O=c1[nH]c2ccc(S(=O)(=O)N3CCN(c4ccccc4F)CC3)cc2s1	-29%	31%	6%	1%	-16%	14µM*
O=C(NNC(=S)Nc1ccccc1)C1CC1	-3%	40%	-8%	2%	-5%	-5%
COc1ccccc1N1CCN(CC(=O)c2ccc(F)cc2)CC1	56µM*	?	40µM*	2%	14µM*	/
O=C1[C@H]2[C@@H](C(=O)N1c1cccc3ccccc13)C1(C(=O)c3ccccc3C1=O)N1CCC[C@@H]21	?	6%	?	-14%	-9%	40µM*
CCCCOC(=O)Nc1ccc(C(N)=O)cc1	-18%	27%	11%	/	2%	7%[59 µM]
CCn1c(O)c(C#N)c(C)cc1=O	-12%	15%	1%	-10%	-13%	45µM*
Cc1ccc(NC(=S)N=Nc2c(O)n(C)c3ccc(S(=O)(=O)N4CCOCC4)cc23)cc1C	-34%	2%	5%	-12%	-15%	-21%
Cc1nc2ccc(NC(=O)c3cc(Cl)ccn3)cc2s1	79µM*	19%	-16%	/	-34%	45µM*
O=C(CSc1n[nH]c(-c2ccccc2)n1)c1ccc(O)c(O)c1	45µM*	-13%	-14%	?	63µM*	7.9µM*
SMILES	BAZ2B block	HP1b chromo inh	Sfp PPTase inh	L3MBTL1 block	JMJD2A Tudor	G9a inh
Cc1ccc2cc3c(N)c(C(=O)Nc4c(C)[nH]c(=O)[nH]c4=O)sc3nc2c1	?	33%	-6%	-3%	-28%	10µM*
O=C(O)CCc1ccc(-c2ccccc2)n1CC(=O)Nc1cccc(C(F)(F)F)c1	?	12%	4%	-6%	-30%	45µM*
COc1cc(/C=N/NC(=O)c2ccncc2)ccc1OCC(=O)Nc1ccccc1	0%	23%	16%	/	-4%	9%
CC(C)c1ccc(OCC(=O)NCC(c2ccc(Cl)cc2)N2CCOCC2)cc1 (stereo not drawn)	-7%	39%	/	/	-12%	-34%[59 µM]
O=C(Cn1c(/C=C/c2ccccc2)nc2ccccc21)Nc1ccc(F)cc1	-3%	16%	-2%	5%	50µM*	28%[59 µM]
O=C(/C=C/c1ccccc1)C1=C(O)C(=O)N(CCO)C1c1ccccc1[N+](=O)[O-] (stereo not drawn)	-31%	-5%[57 µM]	?	-2%	?	45µM*
C=CCC(Nc1ccc(OC)cc1)C(=O)OCC (stereo not drawn)	/	/	4%	/	/	/
CCc1nnc(NC(=O)CSc2nccn2-c2cc(C)cc(C)c2)s1	-34%	10%	11%	/	-23%	-21%
COc1ccccc1NC(=O)CCc1nnc2ccc(NCc3ccco3)nn12	-35%	27%	10%	/	-24%	11%
COc1cc(Cl)c(C)cc1NC(=O)CSc1cc(-c2ccccc2)nc(C)n1	17%	73%	/	/	17%	18%[59 µM]
O=C(Nc1ccccc1N1CCCC1)c1cc(S(=O)(=O)N2CCOCC2)ccc1Cl	-38%	-9%	/	1%	-34%	50µM*
Cc1ccc(C(=O)NC(=S)NNC(=O)COc2ccccc2C)cc1	4%	-14%	-50%	16%	22µM*	3.5µM*
O=C(N/N=C/c1ccc(O)c([N+](=O)[O-])c1)C(O)(c1ccccc1)c1ccccc1	3%[57.1 µM]	13%	3%	-5%	-19%	/
Cc1ccccc1N1CCN(Cc2cccc(C(=O)O)c2)CC1	-1%	42%	10%	3%	-5%	9%
O=C1C2CCCN2C(c2ccccc2)N1c1cccc(Cl)c1 (stereo not drawn)	-4%	66%	0%	/	-18%	-12%

Source: PubChem BioAssay
